# SKKanGAS inh = inhibitors of SKKanGAS S. pyogenes growth in kanamycin (SK-promoter or general growth effect) | BacTiter-Glo, 6 h | inhibition, % at 7.5 µM | 300,000 tested, 1.3% active;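 active = mean replicate score, as percent of positive control median, at least 50; inconclusive = mean below 50 but one replicate at or above 50; inactive = mean and every replicate below 50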;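 also: strain carries kanamycin resistance gene driven by streptokinase promoter and grows in 40 µg/ml kanamycin; loss of luminescence reflects streptokinase promoter inhibition or plain growth inhibition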
# PHOSPHO1 block = PHOSPHO1 (human) inhibition; Q8TCT1; recombinant PHOSPHO1, absorbance phosphatase assay; inhibition, % at 13.3 µM; 290,000 tested, 1.1% active; in the data active = inhibition above about 60%
# Target sequence (Q8TCT1 whole entry, looked up): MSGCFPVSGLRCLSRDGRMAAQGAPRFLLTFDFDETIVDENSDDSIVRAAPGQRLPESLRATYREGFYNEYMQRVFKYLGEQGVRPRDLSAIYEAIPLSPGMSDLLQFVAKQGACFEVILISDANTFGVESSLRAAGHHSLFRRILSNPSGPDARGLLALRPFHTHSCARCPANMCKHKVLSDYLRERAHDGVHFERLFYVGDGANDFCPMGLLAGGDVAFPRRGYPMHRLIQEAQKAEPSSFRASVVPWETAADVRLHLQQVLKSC
# Rtt109 HAT inh = C. albicans Rtt109 histone acetyltransferase inhibition; Q5AAJ8; purified Rtt109/Vps75, ThioGlo CoA-SH fluorescence, 4 h; inhibition, % at 34.9 µM; 330,000 tested, 0.16% active; AID 540336;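 active = inhibition of at least 50% in every replicate; inconclusive = best replicate reaches 50% inhibition but some replicates fall short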
# Target sequence (Q5AAJ8 whole entry, looked up): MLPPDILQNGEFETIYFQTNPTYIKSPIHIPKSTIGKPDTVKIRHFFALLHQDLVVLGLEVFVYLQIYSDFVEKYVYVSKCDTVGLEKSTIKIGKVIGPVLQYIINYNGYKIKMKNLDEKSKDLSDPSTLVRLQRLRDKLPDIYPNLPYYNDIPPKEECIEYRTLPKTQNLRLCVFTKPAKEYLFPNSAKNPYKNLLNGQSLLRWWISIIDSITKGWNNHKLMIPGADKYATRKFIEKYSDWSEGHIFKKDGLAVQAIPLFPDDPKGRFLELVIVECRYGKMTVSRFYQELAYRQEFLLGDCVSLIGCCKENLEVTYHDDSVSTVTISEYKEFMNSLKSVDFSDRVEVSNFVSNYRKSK
# TPT1 inh = blocks Candida albicans tRNA 2'-phosphotransferase. recombinant caTPT1, FP RNA substrate dephosphorylation. inhibition, % at 5 µM. 300,000 tested, 0.81% active. AID 1962;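 active = inhibition above the mean of all tested compounds plus 3 SD, set per screening campaign, cut at about 24% in these data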
# Platelet DG rel = platelet dense granule release activity; inhibition, %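 (compounds screened at 7.5 µM in platelet-rich plasma)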; human platelet-rich plasma, SFLLRN dense granule ATP release, luminescence; 300,000 tested, 0.22% active;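 active = mean replicate score, as percent of positive control, at or above 50; inconclusive = mean below 50 but at least one replicate at or above 50; inactive = mean and every replicate below 50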
# WT yeast gro inh = growth inhibition of WT yeast, mitochondrial fusion screen; mitochondrial fusion phenotypic screen, WT strain; inhibition, % at 10 µM; 190,000 tested, 2.1% active; in the data active = inhibition above about 58%; tested in S. cerevisiae
# A number is an active result; n = inactive; u = inconclusive; x = not tested or not shown. Sampled rows, rich in hits. Any-hit rate of the full collection: about 3.9%.
SMILES,SKKanGAS inh,PHOSPHO1 block,Rtt109 HAT inh,TPT1 inh,Platelet DG rel,WT yeast gro inh
O=C(NCc1ccc(Cl)cc1)c1ncn[nH]1,n,72.9,n,n,n,n
CC1CCCCC1NC(=O)Cn1cccc1C(=O)c1ccccc1 (stereo not drawn),n,70,n,n,n,x
COCc1nnc(NC(=O)c2cc(Cl)ccc2OC)s1,n,n,n,n,n,n
O=C(Nc1ccccc1Cl)c1cc(S(=O)(=O)N2CCCCC2)ccc1N1CCOCC1,n,n,60,n,n,n
CN(C(=O)c1ccc(COc2ccccc2Br)o1)c1ccccc1,n,n,x,n,n,67
Cn1c(CSCc2ccccc2Cl)n[nH]c1=S,n,n,n,n,n,n
CC1=C(C(=O)OCc2ccccc2)C(/C=C/c2ccccc2)NC(=S)N1 (stereo not drawn),n,n,n,n,n,69
Cc1ccc(N2C(=O)[C@@H]3[C@H](C2=O)C2c4ccccc4C=CN2[C@@H]3C(=O)c2ccco2)cc1 (stereo partly drawn),x,73.8,n,x,x,n
CC1(C)CC(=O)c2c(O)cc(OCc3ccc([N+](=O)[O-])cc3)cc2O1,n,n,n,n,n,82.8
Cc1cccc(NC(=O)CSc2nnc(CNC(=O)c3ccco3)o2)c1,n,n,n,n,n,x
CC(=O)c1ccc(N2CCC(c3cc(-c4ccc(Cl)cc4Cl)n[nH]3)CC2)c([N+](=O)[O-])c1,80,n,n,n,n,n
CCn1c(=O)c(C(=O)NNC(=O)Cc2ccccc2)c(O)c2ccccc21,54,n,n,n,n,x
COc1ccc(C(=O)NC(=S)NNC(=O)c2c(-c3ccccc3)noc2C)cc1OC,91.3,n,n,n,n,x
COc1ccc(C(=O)[C@@H]2CC[C@](C)(C(=O)O)C2(C)C)cc1,n,x,n,n,n,x
Fc1ccccc1C1c2cccn2CCN1C(=S)Nc1ccc(Br)cc1 (stereo not drawn),n,n,n,n,n,62
CCN1CCc2c(sc(NC(=O)Nc3ccc(Cl)c(Cl)c3)c2C(N)=O)C1,x,n,n,n,x,77
COc1cccc(CN(C)C(=O)c2cc(COc3c(F)cccc3F)on2)c1,n,n,n,n,n,n
COc1cc(/C=N/NC(=O)c2cc(-c3c(C)nn(-c4ccccc4)c3C)n[nH]2)ccc1O,87.5,n,x,n,n,n
Cc1cccc(C)c1NC(=O)COn1nnc2ccc(C(F)(F)F)cc21,n,n,n,n,n,n
CCOc1ccccc1C(=O)NCC(=O)NCCCSc1ccccc1,n,n,n,n,n,x
CCCN(CCC)c1nc2ccccc2nc1C(C#N)C(=O)OCCOC (stereo not drawn),n,n,n,n,n,n
CC(=O)c1ccccc1NC(=O)COC(=O)/C=C/c1ccc(OC(F)F)cc1,n,x,n,n,n,x
Cc1cccc(Nc2nc(N)nc(CN3CCN(c4ccc(F)cc4)CC3)n2)c1,64.8,n,n,n,n,n
Cc1cccc(NC(=O)c2ccc(N3CCOCC3)c([N+](=O)[O-])c2)n1,n,n,n,n,n,n
CC(C)C[C@@H](CNCC(=O)[C@H](Cc1c[nH]c2ccccc12)NC(=O)c1[nH]cnc1C(=O)N[C@@H](C)CN)NC(=O)c1nc[nH]c1C(=O)N[C@@H](C)C(=O)O,x,x,n,x,x,x
SMILES,SKKanGAS inh,PHOSPHO1 block,Rtt109 HAT inh,TPT1 inh,Platelet DG rel,WT yeast gro inh
COc1ccc(-c2cc(C(=O)N3CCN(c4ccccc4O)CC3)c3ccccc3n2)cc1,x,x,n,x,x,x
N#CCC(=O)NNC(=S)NC(=O)C(c1ccccc1)c1ccccc1,n,n,n,n,n,n
O=C(c1nc2ccc(Cl)cn2c1CN1CCC(CO)CC1)N1CCc2ccccc2C1,52.2,n,n,n,n,x
COc1ccccc1OCC(=O)NCCc1nc2ccccc2[nH]1,n,n,n,n,n,n
COC(=O)c1cc(-c2ccccc2)c2c(=O)n(C)c(=O)n(C)c2n1,x,n,x,x,x,n
CC(=O)Nc1ccc2c(c1)CCc1ccccc1-2,n,n,n,n,n,x
Cc1ccc(NC(=S)N=Nc2c(O)[nH]c3ccccc23)cc1,73.1,n,n,n,n,n
CN=C(c1ccco1)n1c(=S)nc(-c2ccco2)n(C)c1=S,n,89,n,n,n,n
CC(=O)Nc1ccc(S(=O)(=O)NCCSCc2ccco2)cc1,n,n,n,n,n,n
Clc1cccc(Nc2nc(-c3ccncc3)cs2)c1,n,n,n,n,n,n
Fc1cccc(-c2cc3nc4c(c(N5CCC6(CC5)OCCO6)n3n2)CCCC4)c1,n,n,n,n,n,69
CCCCCCCCCCCCCCCC[n+]1ccc(C(N)=O)cc1,x,n,n,n,x,99
N/C(Cn1cncn1)=N\NC(=O)C(=O)Nc1cccc(C(F)(F)F)c1,n,60,n,n,n,n
O=C(Nn1c(C2CCCCC2)nc2ccccc2c1=O)c1ccc(Cl)c([N+](=O)[O-])c1,n,n,n,n,n,82
CCN(CC)S(=O)(=O)c1ccc(N2CCCC2)c(NC(=O)C2CSC3(C)CCC(=O)N23)c1 (stereo not drawn),n,x,n,n,n,x
COC(=O)CSc1nc2cc3c(cc2cc1C)OCO3,n,n,n,n,n,70
COC(=O)c1c(C)[nH]c(C(=O)OCC(=O)N(CC(C)C)c2c(N)n(Cc3ccccc3)c(=O)[nH]c2=O)c1C,67.3,x,n,n,n,x
Clc1ccc(-c2nnc(-c3ccccc3)c(-c3ccccc3)n2)cc1,n,n,n,n,n,x
O=C(c1cc(-c2cccc(Cl)c2)nc2ccccc12)N1CCCC1,n,62.4,n,n,n,x
COc1ccccc1NC(=S)NCCc1ccc(Cl)cc1,n,n,n,n,n,n
Cc1cc(OCCOc2cccc3cccnc23)cc(C)c1Cl,n,n,n,n,n,x
Cc1cnc(C(=O)NCC(=O)Nc2ccccc2Br)cn1,x,x,n,x,x,x
CN1c2ccccc2C(C)(C)C12C=Nc1c(ccc3ccccc13)O2 (stereo not drawn),105,n,n,n,n,n
COc1cccc(-c2nnc(NC(=O)c3ccc(S(=O)(=O)N4CC(C)OC(C)C4)cc3)o2)c1 (stereo not drawn),92.8,n,n,n,n,n
Cc1cc[n+](CC(=O)c2ccc(NC(=O)c3ccccc3)cc2)cc1,n,n,n,n,n,n
SMILES,SKKanGAS inh,PHOSPHO1 block,Rtt109 HAT inh,TPT1 inh,Platelet DG rel,WT yeast gro inh
Cc1cc(C(F)(F)F)nn1Cc1n[nH]c(=S)n1-c1ccc(Cl)cc1,n,102,n,n,n,n
CCN(CCCNC(=O)CCc1nc(-c2ccc(C)cc2)no1)c1cccc(C)c1,n,n,n,n,n,64
COc1ccc(/C=N/Nc2ncc(-c3ccccc3)cn2)c(OC)c1,n,n,n,n,n,n
CN(C(=O)COC(=O)c1ccc(Br)c([N+](=O)[O-])c1)c1c(N)n(Cc2ccccc2)c(=O)[nH]c1=O,n,x,n,n,n,x
O=c1c2c3c(sc2nc2n1CCCCC2)CCCC3,n,76,n,n,n,n
CN(C(=O)c1ccc(NC(=O)C2CCN(C(=O)OC(C)(C)C)CC2)cc1)C1CCC1,x,x,n,x,x,x
O=C(O)c1cc(-c2c[nH]c3ccccc23)nc2ccc3ccccc3c12,n,n,n,n,n,n
CCOC(=O)c1ccc(NC(=S)NCCc2ccccc2F)cc1,n,n,n,n,n,58
Cc1ccccc1C(=O)NCCNC(=O)c1ccco1,n,n,51,n,n,x

# Screening results (PubChem)
